Source: PubChem BioAssay AID1159580 (chemical genetic matrix, 2015)
About 2,000 (36%) of roughly 5,500 compounds were called active. Not shown: some 18% with an inconclusive outcome. Cut-off read from the data, not from the text of the source: active = normalized growth mostly below about 0.91 (no sharp cut-off); inconclusive = no clear call, values can overlap the other calls; inactive = mostly above about 0.92. The list shows a part of the results.

Experiment: chemical genetic growth profiling, strain panel (AID 1159580);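 note: tested at 20 µM; growth read once vehicle control cultures reached saturation at 30 °C; 1 = growth at the plate median or of vehicle wells; lower values mean less growth of the strain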
Conditions: growth OD
[1] = S. cerevisiae deletion strains, locus YAL013W, strain DEP1, hits give low values
[2] = S. cerevisiae deletion strains, locus YBR229C, strain ROT2, hits give low values
[3] = S. cerevisiae deletion strains, locus YDL101C, strain DUN1, hits give low values
[4] = S. cerevisiae deletion strains, locus YDL134C, strain PPH21, hits give low values
[5] = S. cerevisiae deletion strains, locus YDR150W, strain NUM1, hits give low values
[6] = S. cerevisiae deletion strains, locus YEL061C, strain CIN8, hits give low values
[7] = S. cerevisiae deletion strains, locus YGR078C, strain PAC10, hits give low values
[8] = S. cerevisiae deletion strains, locus YHR030C, strain SLT2, hits give low values
[9] = S. cerevisiae deletion strains, locus YHR087W, strain rtc3, hits give low values
[10] = S. cerevisiae deletion strains, locus YJL187C, strain SWE1, hits give low values
[11] = S. cerevisiae deletion strains, locus YJR043C, strain POL32, hits give low values
[12] = S. cerevisiae deletion strains, locus YJR075W, strain HOC1, hits give low values
[13] = S. cerevisiae deletion strains, locus YLR039C, strain RIC1, hits give low values
[14] = S. cerevisiae deletion strains, locus YLR058C, strain SHM2 (second series), hits give low values
[15] = S. cerevisiae deletion strains, locus YLR085C, strain ARP6, hits give low values
[16] = S. cerevisiae deletion strains, locus YLR262C, strain YPT6, hits give low values
[17] = S. cerevisiae deletion strains, locus YML094W, strain GIM5, hits give low values
[18] = S. cerevisiae deletion strains, locus YMR219W, strain ESC1, hits give low values
[19] = S. cerevisiae deletion strains, locus YMR263W, strain SAP30, hits give low values
[20] = S. cerevisiae deletion strains, locus YNL153C, strain GIM3, hits give low values
[21] = S. cerevisiae deletion strains, locus YNL298W, strain CLA4 (second series), hits give low values
[22] = S. cerevisiae deletion strains, locus YNL322C, strain KRE1, hits give low values
[23] = S. cerevisiae deletion strains, locus YNR030W, strain Alg12, hits give low values
[24] = S. cerevisiae deletion strains, locus YOL006C, strain TOP1, hits give low values
[25] = S. cerevisiae deletion strains, locus YPL055C, strain LGE1, hits give low values
[26] = S. cerevisiae deletion strains, locus YPL241C, strain CIN2, hits give low values
[27] = S. cerevisiae deletion strains, locus YPR135W, strain CTF4, hits give low values
[28] = S. cerevisiae strains, strain wild type, hits give low values
[29] = S. cerevisiae deletion strains, locus YGR229C, strain SMI1, hits give low values
[30] = S. cerevisiae deletion strains, locus YKL190W, strain CNB1, hits give low values
[31] = S. cerevisiae deletion strains, locus YMR307W, strain GAS1, hits give low values
[32] = S. cerevisiae deletion strains, locus YNL128W, strain TEP1, hits give low values

Measured: normalized growth

CCOC(=O)c1sc(SC(C)C)c2c1CCCC2=O
inactive: [1] 0.979 | [2] 0.969 | [3] 0.973 | [5] 1.06 | [7] 0.982 | [9] 0.978 | [11] 1.02 | [12] 0.93 | [14] 0.974 | [16] 0.864 | [17] 0.911 | [18] 0.969 | [19] 1.03 | [20] 0.978 | [22] 0.97 | [24] 0.738 | [25] 1.04 | [27] 0.762 | [28] 0.951
active: [4] 0.82 | [6] 0.795 | [8] 0.53 | [10] 0.851 | [13] 0.785 | [15] 0.646 | [21] 0.835 | [23] 0.884 | [26] 0.801

CCOC(=O)c1sc(S(C)(=O)=O)c2c1CCCC2O (stereo unspecified)
inactive: [1] 1.02 | [2] 1 | [3] 0.995 | [4] 1.01 | [5] 0.95 | [6] 1.02 | [7] 1 | [29] 1 | [8] 1.03 | [9] 0.995 | [11] 0.98 | [12] 1.01 | [30] 1 | [13] 1.05 | [14] 1.01 | [15] 1.08 | [16] 1.04 | [17] 1.03 | [18] 1.01 | [19] 1.04 | [31] 1.08 | [20] 1 | [21] 1.03 | [22] 1.02 | [23] 1.03 | [25] 0.952 | [26] 1.02 | [27] 1.05 | [28] 1.01

Cn1[nH]c(=O)cc1C(=O)NN
inactive: [1] 1 | [2] 1.02 | [3] 1 | [4] 0.996 | [5] 1.01 | [6] 1.03 | [7] 1 | [8] 1.11 | [9] 1 | [10] 0.998 | [11] 1.01 | [12] 0.992 | [13] 0.998 | [14] 0.985 | [15] 0.978 | [16] 1.11 | [17] 0.99 | [18] 1 | [19] 0.991 | [31] 0.899 | [32] 0.981 | [20] 1.05 | [21] 1.03 | [22] 0.995 | [23] 1.01 | [25] 0.995 | [26] 0.992 | [27] 1.12 | [28] 0.986

COC(=O)C1OC(=O)C2OC23C1(C)CCC1C2(C)C(OC(C)=O)CC(OC(C)=O)C(C)(C)C2CC(=O)C13C (stereo unspecified)
inactive: [1] 1.02 | S. cerevisiae deletion strains, locus YBR021W, strain FUR4, hits give low values 0.914 | [2] 1 | S. cerevisiae deletion strains, locus YCL029C, strain bik1, hits give low values 0.987 | S. cerevisiae deletion strains, locus YDL035C, strain GPR1, hits give low values 1 | S. cerevisiae deletion strains, locus YDL074C, strain BRE1, hits give low values 1.03 | [3] 0.997 | [4] 0.998 | S. cerevisiae deletion strains, locus YDL185W, strain tfp1, hits give low values 0.962 | S. cerevisiae deletion strains, locus YDL192W, strain arf1, hits give low values 0.988 | S. cerevisiae deletion strains, locus YDR101C, strain arx1, hits give low values 0.999 | [5] 0.969 | S. cerevisiae deletion strains, locus YDR162C, strain NBP2, hits give low values 1.01 | S. cerevisiae deletion strains, locus YDR318W, strain mcm21, hits give low values 0.988 | S. cerevisiae deletion strains, locus YDR388W, hits give low values 1 | S. cerevisiae deletion strains, locus YDR502C, strain sam2, hits give low values 0.996 | [6] 1 | S. cerevisiae deletion strains, locus YER110C, hits give low values 0.985 | S. cerevisiae deletion strains, locus YER155C, strain BEM2, hits give low values 0.929 | S. cerevisiae deletion strains, locus YER167W, strain BCK2, hits give low values 0.984 | S. cerevisiae deletion strains, locus YGL078C, strain dbp3, hits give low values 0.979 | S. cerevisiae deletion strains, locus YGL086W, strain mad1, hits give low values 0.982 | S. cerevisiae deletion strains, locus YGL248W, strain PDE1, hits give low values 0.983 | [7] 1 | S. cerevisiae deletion strains, locus YGR135W, strain pre9, hits give low values 0.997 | [29] 1 | S. cerevisiae deletion strains, locus YGR252W, strain gcn5, hits give low values 1.01 | [8] 0.997 | S. cerevisiae deletion strains, locus YHR079C, strain IRE1 (second series), hits give low values 0.998 | S. cerevisiae deletion strains, locus YHR094C, strain hxt1, hits give low values 0.972 | S. cerevisiae deletion strains, locus YHR129C, strain ARP1, hits give low values 1 | S. cerevisiae deletion strains, locus YHR200W, strain rpn10, hits give low values 0.985 | S. cerevisiae deletion strains, locus YIL066C, strain RNR3, hits give low values 1 | S. cerevisiae deletion strains, locus YIL073C, strain SPO22, hits give low values 0.883 | S. cerevisiae deletion strains, locus YIL125W, strain kgd1, hits give low values 1 | S. cerevisiae deletion strains, locus YIR030C, strain dcg1, hits give low values 0.998 | S. cerevisiae deletion strains, locus YJL095W, strain BCK1, hits give low values 1.05 | S. cerevisiae deletion strains, locus YJL134W, strain LCB3, hits give low values 0.994 | S. cerevisiae deletion strains, locus YJL168C, strain set2, hits give low values 1 | S. cerevisiae deletion strains, locus YJL187C, strain SWE1 (second series), hits give low values 0.996 | [11] 0.984 | [12] 1.01 | S. cerevisiae deletion strains, locus YKL009W, strain mrt4, hits give low values 0.967 | S. cerevisiae deletion strains, locus YKL068W, hits give low values 0.983 | S. cerevisiae deletion strains, locus YKL085W, strain MDH1 (second series), hits give low values 0.984 | S. cerevisiae deletion strains, locus YKL085W, strain MDH1, hits give low values 0.984 | [30] 1 | S. cerevisiae deletion strains, locus YKR001C, strain vps1, hits give low values 0.983 | [13] 0.963 | S. cerevisiae deletion strains, locus YLR058C, strain SHM2, hits give low values 1 | S. cerevisiae deletion strains, locus YLR102C, strain apc9, hits give low values 0.996 | [16] 0.966 | S. cerevisiae deletion strains, locus YLR268W, strain sec22, hits give low values 0.996 | S. cerevisiae deletion strains, locus YLR330W, strain CHS5, hits give low values 0.995 | S. cerevisiae deletion strains, locus YLR342W, strain FKS1 (second series), hits give low values 0.985 | S. cerevisiae deletion strains, locus YLR371W, strain rom2, hits give low values 0.981 | S. cerevisiae deletion strains, locus YLR418C, strain cdc73, hits give low values 1.05 | S. cerevisiae deletion strains, locus YML016C, strain PPZ1, hits give low values 0.997 | S. cerevisiae deletion strains, locus YML032C, strain rad52, hits give low values 0.977 | S. cerevisiae deletion strains, locus YML124C, strain tub3, hits give low values 0.992 | S. cerevisiae deletion strains, locus YMR078C, strain ctf18, hits give low values 0.992 | S. cerevisiae deletion strains, locus YMR223W, strain ubp8, hits give low values 0.974 | [19] 0.994 | [31] 1 | S. cerevisiae deletion strains, locus YNL067W, strain RPL9B, hits give low values 0.994 | [32] 1.02 | [20] 1 | S. cerevisiae deletion strains, locus YNL233W, strain BNI4, hits give low values 1.01 | S. cerevisiae deletion strains, locus YNL250W, strain rad50, hits give low values 0.987 | S. cerevisiae deletion strains, locus YNL271C, strain bni1, hits give low values 0.995 | S. cerevisiae deletion strains, locus YNL298W, strain CLA4, hits give low values 0.985 | S. cerevisiae deletion strains, locus YNL307C, strain MCK1, hits give low values 0.988 | [22] 1.01 | S. cerevisiae deletion strains, locus YNR052C, strain pop2, hits give low values 0.986 | [24] 1.04 | S. cerevisiae deletion strains, locus YOL012C, strain htz1 0.841 | S. cerevisiae deletion strains, locus YOL147C, strain pex11, hits give low values 0.99 | S. cerevisiae deletion strains, locus YOR061W, strain CKA2, hits give low values 1 | S. cerevisiae deletion strains, locus YOR069W, strain VPS5, hits give low values 0.996 | S. cerevisiae deletion strains, locus YOR136W, strain idh2, hits give low values 0.985 | S. cerevisiae deletion strains, locus YOR144C, strain elg1, hits give low values 0.993 | S. cerevisiae deletion strains, locus YOR184W, strain ser1, hits give low values 0.966 | S. cerevisiae deletion strains, locus YOR316C, strain cot1, hits give low values 0.987 | [25] 1 | [26] 0.998 | S. cerevisiae deletion strains, locus YPR119W, strain clb2, hits give low values 0.996 | S. cerevisiae deletion strains, locus YPR141C, strain kar3, hits give low values 0.975 | S. cerevisiae deletion strains, locus YPR163C, strain tif3, hits give low values 0.991 | S. cerevisiae deletion strains, locus YPR167C, strain met16, hits give low values 0.995 | S. cerevisiae deletion strains, strain wtn01, hits give low values 0.997 | [28] 0.983

CCN(CC)C(=O)N[C@H]1C=C2c3cccc4[nH]cc(c34)C[C@H]2N(C)C1
inactive: [1] 1.01 | S. cerevisiae deletion strains, locus YAL040C, strain CLN3, hits give low values 0.999 | S. cerevisiae deletion strains, locus YCL061C, strain MRC1 (second series), hits give low values 1.01 | S. cerevisiae deletion strains, locus YDR363W, strain ESC2, hits give low values 1.03 | S. cerevisiae deletion strains, locus YER002W, strain NOP16, hits give low values 1.01 | [12] 1.02 | [31] 1.01 | S. cerevisiae deletion strains, locus YNL175C, strain NOP13, hits give low values 0.996 | S. cerevisiae deletion strains, locus YNL197C, strain WHI3, hits give low values 1.01 | S. cerevisiae deletion strains, locus YNL224C, strain SQS1, hits give low values 1.02 | [22] 1.01 | S. cerevisiae deletion strains, locus YOR083W, strain WHI5 (second series), hits give low values 0.999 | [25] 0.998 | [26] 1
